{"source": "PubChem BioAssay (Tox21)", "note": "Records with an inconclusive call do not appear. A call without a number means that no potency is given here. Unmarked numbers belong to inactive results. Activity calls are given as the source filed them. The call rests on the fitted dose curve; in most records, active means well fitted activation curve with a large enough effect in the repeat runs; inconclusive means weak or mixed curves; inactive means flat fitted curve, though single readings scatter."}
{"experiment": "A CellTox Green Cytotoxicity Assay to monitor cytotoxicity in HEK293 cells - 8 hour (AID 1224884); further: nearly all actives have a fitted effect of over 35% in size", "settings": "CellTox Green fluorescence; series mostly up to 76.8 µM", "source_text": "National Center for Advancing Translational Sciences [NCATS]\nNIH Chemical Genomics Center [NCGC]\nU.S. Environmental Protection Agency [EPA]\nNational Institutes of Environmental Health Sciences [NIEHS]\nNational Toxicology Program [NTP]\nCell-based models are critical for drug discovery. Determining the natural cytotoxic effects resulting from test compounds is an essential research activity. A CellTox Green Cytotoxicity Assay to monitor cytotoxicity in real time of continues cell culture during 40 hours of the compound treatment was used to screen Tox21 10K library compounds in Hek293 cells. CellTox Green Cytotoxicity Assay is a nonlytic, homogeneous, biofluorescent method to measure cytotoxicity in cell culture after experimental manipulation. The assay system uses a proprietary asymmetric cyanine dye that is excluded from viable cells but preferentially stains the dead cell's DNA. […] Viable cells produce no appreciable increases in fluorescence. Therefore, the fluorescence signal produced by the binding interaction with dead cell DNA is proportional to cytotoxicity.\nThe mixture of Hek293 cell suspension and reagents were dispensed at 600cells/6 ul/well in 1536-well tissue culture treated black solid bottom plates using a Multidrop dispenser. After the assay plates were incubated at a 37 C/5% CO2 incubator for 5 hours, 23 nL of compounds dissolved in DMSO, positive and negative controls was transferred to the assay plate by a pintool work station. The plates were incubated at 37 C for 40 hours. The fluorescence intensity were measured at 0h, 8h, 16h, 24h, 32h and 40h time points using ViewLux plate reader during compound treatment."}
{"smiles": "CCCCCCC/C=C/C=O", "Potency": "inactive"}
{"smiles": "CC(C)CC(C)(C)C", "Potency": "inactive"}
{"smiles": "OCCc1ccncc1", "Potency": "inactive"}
{"smiles": "C=Cc1ccc(C=C)cc1", "Potency": "inactive"}
{"smiles": "O=C(N[C@@H](Cc1ccccc1)[C@@H](O)C(=O)N1C[C@@H](O)[C@@H](O)C1)c1cc2cc(Cl)ccc2[nH]1", "Potency": "inactive"}
{"smiles": "CCOc1ccc(NC(C)=O)cc1N", "Potency": "inactive"}
{"smiles": "CCn1nc(Cc2ccccc2)cc1C1CCN(C[C@H]2C[C@H](N(C)[C@@H](C(=O)O)C(C)C)C[C@@H]2c2cccc(F)c2)CC1", "Potency": "inactive"}
{"smiles": "O=C(O)c1ccc2cc(O)ccc2c1", "Potency": "inactive"}
{"smiles": "CCCCCCCCCCCCSC#N", "Potency": "inactive"}
{"smiles": "C=CC(=O)OCCCCCCCCCC", "Potency": "inactive"}
{"smiles": "CCC(=O)O[C@]1(C(=O)COC)[C@@H](C)C[C@H]2[C@@H]3CCC4=CC(=O)C=C[C@]4(C)C3(F)[C@@H](O)C[C@@]21C", "note": "(stereo not given in full)", "Potency": "inactive"}
{"smiles": "C=C[Si](OCC)(OCC)OCC", "Potency": "inactive"}
{"smiles": "Cc1cc(SC2=C(O)C[C@@](CCc3ccc(N)cc3)(C(C)C)OC2=O)c(C(C)(C)C)cc1CO", "Potency": "inactive"}
{"smiles": "CC(CN=Cc1ccccc1O)N=Cc1ccccc1O", "note": "(stereo not given)", "Potency": "inactive"}
{"smiles": "CC(=O)S[C@H](C(=O)N[C@H]1Cc2ccccc2[C@H]2CCC[C@@H](C(=O)O)N2C1=O)C(C)C", "Potency": "inactive"}
{"smiles": "CC(=O)CC/C=C(\\C)CC/C=C(\\C)CC/C=C(\\C)CCC=C(C)C", "Potency": "inactive"}
{"smiles": "Cc1ccc(S(=O)(=O)NC(=O)NC2CCCC2)cc1", "Potency": "inactive"}
{"smiles": "O=C(O)c1ccc2c(c1)nc(C(=O)NC1CCN(C3CC3)CC1)n2Cc1cc(-c2ccc(Cl)s2)on1", "cytotoxicity increase": "-5.24% [at 15.8 µM]"}
{"smiles": "N#Cc1ccc(CC(=O)c2cccc(C(F)(F)F)c2)cc1", "Potency": "inactive"}
{"smiles": "O=C1c2ccccc2C(=O)c2c1ccc(O)c2O", "Potency": "inactive"}
{"smiles": "CCCCCO", "Potency": "inactive"}
{"smiles": "O=C(Cl)c1ccc(F)c(Cl)c1", "Potency": "inactive"}
{"smiles": "c1ccc(-c2ccc(-c3ccccc3)cc2)cc1", "cytotoxicity increase": "-5.69% [at 15.8 µM]"}
{"smiles": "CCOC(=O)CC(O)(CC(=O)OCC)C(=O)OCC", "Potency": "inactive"}
{"smiles": "CCCCCCCCCCCC(=O)OCC", "Potency": "inactive"}
{"smiles": "O=C(OCCOCCOCCOC(=O)c1ccccc1)c1ccccc1", "Potency": "inactive"}
{"smiles": "C1=COCCC1", "Potency": "inactive"}
{"smiles": "FC1(F)C(F)(F)C(F)(F)C2(F)C(F)(C1(F)F)C(F)(F)C(F)(F)C1(F)C(F)(F)C(F)(F)C(F)(F)C(F)(F)C12F", "note": "(stereo not given)", "Potency": "inactive"}
{"smiles": "Cc1c(Cl)cccc1Nc1ccccc1C(=O)O", "Potency": "inactive"}
{"smiles": "CC(C(=O)O)c1ccc(/C=C2\\CCCCC2=O)cc1", "note": "(stereo not given)", "Potency": "inactive"}
{"smiles": "C=C[Si]1(C)O[Si](C)(C=C)O[Si](C)(C=C)O[Si](C)(C=C)O1", "note": "(stereo not given)", "Potency": "inactive"}
{"smiles": "CC(COc1ccccc1)NC(C)C(O)c1ccc(O)cc1", "note": "(stereo not given)", "Potency": "inactive"}
{"smiles": "CC(C(=O)O)c1ccc2c(c1)Cc1cccnc1O2", "note": "(stereo not given)", "Potency": "inactive"}
{"smiles": "CCc1ccc(C(=O)C(C)CN2CCCCC2)cc1", "note": "(stereo not given)", "Potency": "inactive"}
{"smiles": "CCc1c(C)[nH]c2c1C(=O)C(CN1CCOCC1)CC2", "note": "(stereo not given)", "Potency": "inactive"}
{"smiles": "C[C@]12CCC(=O)C=C1[C@@H]1C[C@@H]1[C@H]1[C@@H]3[C@@H]4C[C@@H]4[C@@]4(CCC(=O)O4)[C@@]3(C)CC[C@@H]12", "Potency": "inactive"}
{"smiles": "C=CC(=O)NC(C)(C)C", "Potency": "inactive"}
{"smiles": "COc1ccnc2c1CCCCC2S(=O)c1nc2ccccc2[nH]1", "note": "(stereo not given)", "Potency": "inactive"}
{"smiles": "COC(=O)/C=C/C(C)=C\\C=C\\C(C)=C\\C=C\\C=C(C)\\C=C\\C=C(C)\\C=C\\C(=O)O", "Potency": "inactive"}
{"smiles": "O=C(Cl)c1cc(Cl)cc(Cl)c1", "Potency": "inactive"}
